# KDM5B inhibitor = Primary screen for KDM5B Histone Demethylases FDH-coupled qHTS; actives 2.6% (n = 220,000); KDM5B demethylase, FDH-coupled NADH fluorescence (FDH is formaldehyde dehydrogenase); Lysine-specific demethylase 5B (Homo sapiens), Q9UGL1; Potency, µM (top dose mostly 57.7 µM), hits mostly inhibitors; active = well fitted inhibition curve with a large enough effect; note: nearly all actives have a fitted effect of over 70% in size
#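 Coupled FDH/NAD⁺ fluorescence readout. KDM5BΔAP 200 nM final; compound titration, 10 min RT preincubation; substrate mix 12.5 µM H3K4me3, 25 µM 2-OG, 50 µM Fe(II), 100 µM ascorbate, 0.25 mM NAD⁺, 0.25 U/mL FDH; ΔRFU over 30 min.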
# A number is an active result; i = inactive. The sample as a whole holds a higher share of hits than the screen did.
SMILES,KDM5B inhibitor
COc1ccc(/C=C/C(=O)NC(=S)N2CCN(c3ccccn3)CC2)cc1,i
COc1ccc(Cn2cc(-c3ccc(F)c(C(N)=O)c3)cn2)cc1,i
CCN(CC)S(=O)(=O)c1ccc(NC)c(N)c1,i
O=C(Nc1ccccc1-c1ccccc1)c1cccc(F)c1,i
COC(=O)CNC(=O)C12CC3CC(C1)CC(c1ccccc1)(C3)C2,i
CSc1ccc(NC(=O)c2sccc2C)cc1,i
O=C(O)CCNC1CC1,i
O=C(CCC[C@H]1NC[C@@H]2C[C@H]1CN(Cc1ccccc1)C2)N1CCN(C2CCCC2)CC1,i
O=C(N1CCN(Cc2ccccc2)CC1)C(F)(F)C(F)(F)C(F)(F)C(F)(F)F,i
CCOc1ncccc1CNC(=O)C1CCN(S(=O)(=O)c2cccnc2)CC1,i
CCc1ccc(NC(=O)c2sc3nc4c(cc3c2N)CN(C(C)C)CC4)cc1,i
CC(O)c1cc2n(n1)CCN(Cc1cc(=O)n3nc(C4CC4)sc3n1)C2 (configuration not stated),25µM
C#CCNC(=O)c1cc(C(C)(C)C)c2cccn2n1,i
CC(=O)NC1(C)CCCN(Cc2cccc(-c3ccccc3)c2)C1 (configuration not stated),i
Cc1noc(C)c1-c1cnc(Nc2ccccc2)c2c1CCO2,35µM
N#Cc1cccc(NC(=O)COc2ccc(C(=O)c3ccccc3)cc2)c1,i
CC(=O)N1CCC(C2CCN(S(=O)(=O)c3cccnc3)C2)CC1 (configuration not stated),i
Cc1c(Cl)cccc1NC(=O)NCC1CCN(CCc2ccccc2)C1 (configuration not stated),i
Cc1ccccc1Cc1c(C)nc2c(C(=O)N3CCC(Cc4nncn4CC4CC4)CC3)cnn2c1C,25µM
CCOC(=O)C1=C(CN2CCN(C(=O)OC(C)(C)C)CC2)NC(=O)NC1c1ccccc1 (configuration not stated),i
Cc1nn2c(NCCN(C)C)cc(C(C)C)nc2c1-c1ccccc1,i
Cc1[nH]nc(C(=O)N[C@@H]2COCC[C@@H]2OCc2ccccc2)c1Cl,i
C=CCOc1ccc(/C=C2\N=C(SC)SC2=O)cc1,i
CC(C)Sc1nc2c(c(=O)[nH]c(=O)n2C)n1Cc1ccccc1Cl,i
COc1ccc(CC(=O)NC(C)C(=O)N2CCN(c3ccccn3)CC2)cc1 (configuration not stated),32µM
SMILES,KDM5B inhibitor
O=C(Nc1nn(-c2cccc(F)c2)c2cccc(N3CCOCC3)c12)C1CCC1,31.6µM
CCCn1nccc1C(=O)NCc1cccnc1Oc1ccc(C)nc1,31.6µM
CCC1CC(=O)NC(SC)=C1C#N (configuration not stated),i
COCCNc1ncc(-c2ccc(O)cc2)c2c1OCC2,32µM
CCOCCCNC(=O)N1CCC(Oc2ncccc2C(=O)N(C)C)C1 (configuration not stated),i
Cn1nccc1-c1cn(C)c(=O)n2cc(COc3ccc(Cl)cc3)nc12,i
CCCc1noc(-c2cccn3c(CNC(=O)c4cccc5[nH]ccc45)nnc23)n1,i
CCN(CC)S(=O)(=O)c1ccc(Cl)c(C(=O)Nc2c(C)cc(C)cc2Cl)c1,i
COc1ccc(NC(=O)CSc2ccc3nnc(-c4ccccn4)n3n2)cc1,i
C#CCNC(=O)[C@H]1O[C@H](CCN2CCN(c3ccccc3)CC2)CC[C@@H]1O,i
CCn1c(CO)nnc1C1CC(NC(=O)c2nn(C)c(C)c2Cl)C1 (configuration not stated),i
CC(C)C(=O)Nc1ccc(OCC(F)(F)F)c(C#N)c1,i
COP(=O)(OC)c1nc(-c2ccc([N+](=O)[O-])cc2)oc1NCc1ccc(F)cc1,i
CCOc1ccc(-n2nc3cc(C)c(NC(=O)c4ccc(Br)o4)cc3n2)cc1,i
Cc1ccc2c(C(=O)N3CCN(C4CCCCC4)CC3)cc(NC(=O)C3CCC3)cc2n1,25µM
Cc1ccccc1OCCN(C)C(=O)c1cc2ccccc2[nH]1,i
COc1ccc([C@@H](NC(=O)c2cc3ncccn3n2)C2CC(O)C2)cn1 (some centres not stated),i
COC[C@]1(O)CCN(C(=O)C2CCN(CC(N)=O)CC2)CC1(C)C,i
O=C(O)c1cccc(OCc2cccc(Cl)c2)c1,i
COC1CCN(C(=O)c2cccc(S(=O)(=O)N3CCC(C#N)CC3)c2)C1 (configuration not stated),i
c1ccc2c(c1)cnn2CCCNc1ncncn1,i
O=C1N[C@H](CC(=O)N2CCN(CCc3ccncc3)CC2)C(=O)Nc2ccccc21,i
CC(C)=CC1C(C(=O)Nc2cccc(OC(F)F)c2C)C1(C)C (configuration not stated),i
CC(C)Oc1ccc(CNC(=O)C2Cn3cccc3C(=O)N2C)cc1 (configuration not stated),i
CC(C)Oc1cccc2c1c(NC(=O)CN1CCCC1=O)nn2-c1cccc(F)c1,i
SMILES,KDM5B inhibitor
CNc1ncccc1C(=O)N[C@@H]1COCC[C@@H]1OCc1ccccc1,28µM
CCc1ccc(CN(C)S(=O)(=O)c2cccc(Br)c2)cc1,i
Cc1cc(N2CCCCCC2)n2nc(Cc3ccccc3)nc2n1,i
CC(NC(=O)NOCc1ccccc1)c1ccc(NC(=O)C2CC2)cc1 (configuration not stated),i
COc1cccc(CNC(=O)c2ccc(C)cc2)c1,i
Cc1cn2nc(C(=O)Nc3ccccc3)cc2c(N(C)Cc2ccccc2)n1,28.2µM
